Laboratory results published in PubChem BioAssay AID1159580 (chemical genetic matrix, 2015).
Among all 5,500 compounds or so, about 2,000 (36%) were called active. Roughly 18% stayed inconclusive and do not appear here. No stated cut-off is given here; in the data, active means normalized growth mostly below about 0.91 (no sharp cut-off); inconclusive means no clear call, values can overlap the other calls; inactive means mostly above about 0.92. The list shows a part of the results.

Assay: chemical genetic growth profiling, strain panel (AID 1159580);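 further: tested at 20 µM; growth read once vehicle control cultures reached saturation at 30 °C; 1 = growth at the plate median or of vehicle wells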
Conditions: growth OD

Measured: normalized growth

CC1=CC2C(C(C)C)CCC(C)(O)C2CC1 (stereo not drawn)
active: S. cerevisiae deletion strains, locus YLR262C, strain YPT6 (second series), stronger effect = lower value 0.81 | S. cerevisiae deletion strains, locus YNL071W, strain lat1, stronger effect = lower value 0.876
inactive: S. cerevisiae deletion strains, locus YJL187C, strain SWE1 (second series), stronger effect = lower value 1.01 | S. cerevisiae deletion strains, locus YJL187C, strain SWE1, stronger effect = lower value 1 | S. cerevisiae deletion strains, locus YJR043C, strain POL32, stronger effect = lower value 0.973 | S. cerevisiae deletion strains, locus YJR066W, strain TOR1, stronger effect = lower value 0.914 | S. cerevisiae deletion strains, locus YKL009W, strain mrt4, stronger effect = lower value 0.994 | S. cerevisiae deletion strains, locus YKL068W, stronger effect = lower value 0.972 | S. cerevisiae deletion strains, locus YKL085W, strain MDH1 (second series), stronger effect = lower value 0.979 | S. cerevisiae deletion strains, locus YKL085W, strain MDH1, stronger effect = lower value 0.979 | S. cerevisiae deletion strains, locus YKL160W, strain elf1, stronger effect = lower value 0.968 | S. cerevisiae deletion strains, locus YKL190W, strain CNB1, stronger effect = lower value 0.994 | S. cerevisiae deletion strains, locus YKR001C, strain vps1, stronger effect = lower value 0.989 | S. cerevisiae deletion strains, locus YKR026C, strain gcn3, stronger effect = lower value 0.993 | S. cerevisiae deletion strains, locus YKR091W, strain srl3, stronger effect = lower value 0.987 | S. cerevisiae deletion strains, locus YLL001W, strain dnm1, stronger effect = lower value 0.947 | S. cerevisiae deletion strains, locus YLL026W, stronger effect = lower value 0.988 | S. cerevisiae deletion strains, locus YLL041C, strain sdh2, stronger effect = lower value 0.995 | S. cerevisiae deletion strains, locus YLR027C, strain aat2, stronger effect = lower value 0.978 | S. cerevisiae deletion strains, locus YLR039C, strain RIC1, stronger effect = lower value 0.913 | S. cerevisiae deletion strains, locus YLR058C, strain SHM2, stronger effect = lower value 0.98 | S. cerevisiae deletion strains, locus YLR102C, strain apc9, stronger effect = lower value 0.989 | S. cerevisiae deletion strains, locus YLR113W, strain HOG1, stronger effect = lower value 0.887 | S. cerevisiae deletion strains, locus YLR221C, strain rsa3, stronger effect = lower value 0.986 | S. cerevisiae deletion strains, locus YLR258W, strain gsy2, stronger effect = lower value 0.971 | S. cerevisiae deletion strains, locus YLR268W, strain sec22, stronger effect = lower value 0.949 | S. cerevisiae deletion strains, locus YLR320W, strain mms22, stronger effect = lower value 0.966 | S. cerevisiae deletion strains, locus YLR330W, strain CHS5, stronger effect = lower value 0.982 | S. cerevisiae deletion strains, locus YLR342W, strain FKS1, stronger effect = lower value 0.983 | S. cerevisiae deletion strains, locus YLR357W, strain rsc2, stronger effect = lower value 1.08 | S. cerevisiae deletion strains, locus YLR370C, strain arc18, stronger effect = lower value 0.984 | S. cerevisiae deletion strains, locus YLR371W, strain rom2, stronger effect = lower value 1.01 | S. cerevisiae deletion strains, locus YLR384C, strain iki3, stronger effect = lower value 0.991 | S. cerevisiae deletion strains, locus YLR418C, strain cdc73, stronger effect = lower value 0.966 | S. cerevisiae deletion strains, locus YML016C, strain PPZ1, stronger effect = lower value 0.992 | S. cerevisiae deletion strains, locus YML032C, strain rad52, stronger effect = lower value 0.971 | S. cerevisiae deletion strains, locus YML120C, strain ndi1, stronger effect = lower value 0.966 | S. cerevisiae deletion strains, locus YML124C, strain tub3, stronger effect = lower value 0.985 | S. cerevisiae deletion strains, locus YMR058W, strain fet3, stronger effect = lower value 1.01 | S. cerevisiae deletion strains, locus YMR078C, strain ctf18, stronger effect = lower value 0.981 | S. cerevisiae deletion strains, locus YMR125W, strain sto1, stronger effect = lower value 1.02 | S. cerevisiae deletion strains, locus YMR129W, stronger effect = lower value 0.982 | S. cerevisiae deletion strains, locus YMR205C, strain PFK2, stronger effect = lower value 0.949 | S. cerevisiae deletion strains, locus YMR223W, strain ubp8, stronger effect = lower value 0.964 | S. cerevisiae deletion strains, locus YMR231W, strain pep5, stronger effect = lower value 0.994 | S. cerevisiae deletion strains, locus YMR307W, strain GAS1, stronger effect = lower value 0.993 | S. cerevisiae deletion strains, locus YNL067W, strain RPL9B, stronger effect = lower value 1.02 | S. cerevisiae deletion strains, locus YNL128W, strain TEP1, stronger effect = lower value 0.962 | S. cerevisiae deletion strains, locus YNL183C, strain NPR1, stronger effect = lower value 0.911 | S. cerevisiae deletion strains, locus YNL209W, strain ssb2, stronger effect = lower value 0.984 | S. cerevisiae deletion strains, locus YNL233W, strain BNI4, stronger effect = lower value 1.01 | S. cerevisiae deletion strains, locus YNL248C, strain rpa49, stronger effect = lower value 1.03 | S. cerevisiae deletion strains, locus YNL250W, strain rad50, stronger effect = lower value 0.952 | S. cerevisiae deletion strains, locus YNL271C, strain bni1, stronger effect = lower value 0.986 | S. cerevisiae deletion strains, locus YNL298W, strain CLA4, stronger effect = lower value 0.983 | S. cerevisiae deletion strains, locus YNL307C, strain MCK1, stronger effect = lower value 0.986 | S. cerevisiae deletion strains, locus YNL322C, strain KRE1 (second series), stronger effect = lower value 0.975 | S. cerevisiae deletion strains, locus YNL322C, strain KRE1, stronger effect = lower value 0.984 | S. cerevisiae deletion strains, locus YNR049C, strain mso1, stronger effect = lower value 0.998 | S. cerevisiae deletion strains, locus YNR052C, strain pop2, stronger effect = lower value 1 | S. cerevisiae deletion strains, locus YOL012C, strain htz1 1.19 | S. cerevisiae deletion strains, locus YOL147C, strain pex11, stronger effect = lower value 0.982 | S. cerevisiae deletion strains, locus YOR001W, strain rrp6, stronger effect = lower value 0.989 | S. cerevisiae deletion strains, locus YOR061W, strain CKA2, stronger effect = lower value 0.966 | S. cerevisiae deletion strains, locus YOR069W, strain VPS5, stronger effect = lower value 0.989 | S. cerevisiae deletion strains, locus YOR070C, strain gyp1, stronger effect = lower value 0.975 | S. cerevisiae deletion strains, locus YOR080W, strain dia2, stronger effect = lower value 0.993 | S. cerevisiae deletion strains, locus YOR083W, strain WHI5, stronger effect = lower value 0.964 | S. cerevisiae deletion strains, locus YOR106W, strain vam3, stronger effect = lower value 0.997 | S. cerevisiae deletion strains, locus YOR136W, strain idh2, stronger effect = lower value 0.968 | S. cerevisiae deletion strains, locus YOR144C, strain elg1, stronger effect = lower value 0.985 | S. cerevisiae deletion strains, locus YOR184W, strain ser1, stronger effect = lower value 0.933 | S. cerevisiae deletion strains, locus YOR231W, strain MKK1, stronger effect = lower value 0.911 | S. cerevisiae deletion strains, locus YOR265W, strain rbl2, stronger effect = lower value 0.978 | S. cerevisiae deletion strains, locus YOR270C, strain vph1, stronger effect = lower value 0.959 | S. cerevisiae deletion strains, locus YOR290C, strain snf2, stronger effect = lower value 0.997 | S. cerevisiae deletion strains, locus YOR316C, strain cot1, stronger effect = lower value 0.989 | S. cerevisiae deletion strains, locus YPL051W, strain arl3, stronger effect = lower value 0.946 | S. cerevisiae deletion strains, locus YPL078C, strain atp4, stronger effect = lower value 0.957 | S. cerevisiae deletion strains, locus YPL106C, strain sse1, stronger effect = lower value 1 | S. cerevisiae deletion strains, locus YPL240C, strain hsp82, stronger effect = lower value 0.987 | S. cerevisiae deletion strains, locus YPL256C, strain CLN2, stronger effect = lower value 0.915 | S. cerevisiae deletion strains, locus YPR119W, strain clb2, stronger effect = lower value 0.985 | S. cerevisiae deletion strains, locus YPR141C, strain kar3, stronger effect = lower value 0.97 | S. cerevisiae deletion strains, locus YPR163C, strain tif3, stronger effect = lower value 0.99 | S. cerevisiae deletion strains, locus YPR167C, strain met16, stronger effect = lower value 0.987 | S. cerevisiae deletion strains, strain wtn01, stronger effect = lower value 0.964 | S. cerevisiae strains, strain wild type, stronger effect = lower value 0.969
